# Screening results deposited in PubChem by National Center for Advancing Translational Sciences (NCATS).
# Most compounds without a hit are left out; they make up all but 9% or so of the library.
# BAZ2B block: BAZ2B (human) inhibition; AlphaScreen BAZ2B-H3K14Ac peptide displacement; Potency, µM (titrated, usually from 114 µM), without a hit: top-dose activity change, negative = inhibition, usual class: inhibitors; AID 504333; actives 4.4% (n = 360,000); note: % is set by controls: 0 for no effect and ±100 for the full control effect; nearly all actives have a fitted effect of over 60% in size
#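 BAZ2B 50 nM plus b-H3(5-23)K14Ac 50 nM, PBS pH 7.4/0.01% Tween-20, 30 min RT; compound added (max 110 uM), 30 min RT; streptavidin donor/Ni-chelate acceptor beads 10 ug/mL final, 20 min dark; AlphaScreen read.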
# ALOX12 inh: inhibitors of human 12S-lipoxygenase ALOX12; actives 1.1% (n = 580,000); Potency, µM (highest dose often 108 µM), without a hit: at the highest dose activity change, negative = inhibition, most hits filed as inhibitors; purified 12hLO, xylenol orange hydroperoxide absorbance; P18054; note: % is set by controls: 0 for no effect and ±100 for the full control effect
#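 Purified human 12hLO (150 nM final) in 25 mM Hepes, 0.01% Triton X-100, pH 7.0 was preincubated 15 min at room temperature with compound. Then 40 uM arachidonic acid was added, 30 min. Hydroperoxide was read by Fe-XO absorbance ratio 573/405 nm.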
# G9a block: blocks human histone lysine methyltransferase G9a; Potency, µM (titrated, usually from 102 µM), inactives show at the highest dose activity, negative = inhibition, hits mostly inhibitors; Q96KQ7; G9a H3K9 monomethylation, AlphaScreen, 2 h; actives 8.8% (n = 350,000); note: % is set by controls: 0 for no effect and ±100 for the full control effect; nearly all actives have a fitted effect of over 75% in size
# Target sequence (Q96KQ7 913-1193 limits assumed): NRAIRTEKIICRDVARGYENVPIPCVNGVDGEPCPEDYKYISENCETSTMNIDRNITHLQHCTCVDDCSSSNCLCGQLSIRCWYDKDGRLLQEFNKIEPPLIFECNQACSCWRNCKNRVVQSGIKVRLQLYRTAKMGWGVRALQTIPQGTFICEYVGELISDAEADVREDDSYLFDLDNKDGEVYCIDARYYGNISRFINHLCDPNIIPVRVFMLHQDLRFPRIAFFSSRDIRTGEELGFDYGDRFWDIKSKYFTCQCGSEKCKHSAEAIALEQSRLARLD
#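 Step 1: enzyme (final 20 nM) with compound, 15 min RT. Step 2: substrate peptide 500 nM and SAM 20 uM, 2 h RT. Step 3: anti-H3K9me1 antibody and AlphaScreen beads, 10 min, then plate read.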
# PLK1 PBD inh: blocks phosphopeptide binding to human PLK1 polo-box domain. P53350. Plk1 PBD binding of FITC phosphopeptide, fluorescence polarization. Potency, µM, for inactives: max response, negative = inhibition, usual class: inhibitors. actives 2.8% (n = 360,000). AID 720504; note: series mostly up to about 57 µM; % is set by controls: 0 for no effect and ±100 for the full control effect; nearly all actives have a fitted effect of over 65% in size
# JMJD2A Tudor: JMJD2A Tudor domain (human) inhibition. Potency, µM (series often up to 114 µM), without a hit: top-dose activity change, negative = inhibition, actives largely listed as inhibitors. AlphaScreen JMJD2A-Tudor / H3K4me3 peptide binding. actives 4.4% (n = 390,000). O75164; note: % is set by controls: 0 for no effect and ±100 for the full control effect; nearly all actives have a fitted effect of over 50% in size
# HP1b binding inh: blocks HP1-beta chromodomain binding to methylated histone tails; P83916; AlphaScreen HP1-beta / biotin-H3K9me3 peptide binding; Potency, µM (top dose mostly 114 µM), for inactives: at the top dose activity change, negative = inhibition, most hits filed as inhibitors; actives 0.56% (n = 390,000); AID 540317; note: nearly all actives have a fitted effect of over 70% in size
# Target sequence (P83916 whole entry, looked up): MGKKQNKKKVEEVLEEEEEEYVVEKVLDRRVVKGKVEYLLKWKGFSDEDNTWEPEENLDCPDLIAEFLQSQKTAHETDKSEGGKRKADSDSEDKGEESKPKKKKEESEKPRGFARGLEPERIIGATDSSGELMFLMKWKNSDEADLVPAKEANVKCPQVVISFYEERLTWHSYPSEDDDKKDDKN
#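 AlphaScreen: HP1-beta (50 nM) preformed 30 min with biotin-H3(1-18)K9me3 peptide (50 nM) in PBS pH 7.4, 0.01% Tween-20. Compound added for 30 min at RT, then streptavidin donor/nickel chelate acceptor beads (10 ug/mL) for 30 min.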
# Active calls of the source: *; ? = inconclusive; . = not tested or not shown; ! = repeats disagree; [ ] = remark or other dose. Calls come from the whole dose curve; as a rule, active = well fitted curve in the direction sought with a large enough effect; inconclusive = small, poorly fitted or top-dose-only effect, or another doubt; inactive = no such curve, though single readings can be large; an effect the other way counts as inactive or inconclusive. Potency is the fitted concentration of half-maximal effect.
SMILES,BAZ2B block,ALOX12 inh,G9a block,PLK1 PBD inh,JMJD2A Tudor,HP1b binding inh
Cc1cccc(OCc2n[nH]c(=S)o2)c1C,56µM*,-10%,20µM*,-4%,-13%,50%
COc1ccccc1N1CCN(C(c2ccc(N(C)C)cc2)c2nnnn2CCc2ccccc2)CC1 (centres undefined),25µM*,-12%,2µM*,7%,?,-49%
Nc1ccc(O)c(-c2nc3ccccc3s2)c1,-28%,56%,14µM*,-29%,-16%,-2%
CCc1ccc(Nc2cc(C)nc3ncnn23)cc1,1%,-1%,.,-8%,-10%,25%
COC(=O)CSc1nnc(-c2ccccc2OC)n1-c1ccc(C)cc1,7%,4%,-9%,27µM*,?,-12%
CN(C)c1ccc(-c2nn3c(-c4ccc(Cl)cc4)nnc3s2)cc1,14%,1%,-34%,-30%,-22%,56%
COc1ccccc1NC(=O)c1cc(S(=O)(=O)N2CCC3(CC2)OCCO3)ccc1F,7%,0%,14%[59 µM],-2%,-6%,20%
CCCC1CC(CSC(=N)N)OC1=O (centres undefined),12%,-14%,23%[59 µM],-7%,-9%,13%
COc1ccc(N2Cc3ccccc3C2=O)cc1,-37%,1%,-2%,-3%,-5%,50%
Cn1ccc(NC(=O)c2ccc3c(c2)NC(C)(CNCc2ccccc2)CO3)n1 (centres undefined),.,10%[176 µM],.,.,.,.
COc1ccc(C(=O)N2CCC3(CC2)CC(CO)N(C(=O)c2ccccc2)C3)cc1F (centres undefined),.,8%,.,.,.,.
COc1ccccc1N1CCN(C(=O)CCNS(=O)(=O)c2ccc3c(c2)CCN3C(=O)C2CC2)CC1,0%,-22%,-19%[59 µM],.,-12%,31%[57 µM]
CCc1nc(NCc2ccc3c(c2)OCO3)c2oc3ccccc3c2n1,-5%,?,.,1%,-34%,5%
CN(C)/C=C/C(=O)c1ccc(F)cc1,4%,-5%,-2%,1%,-1%,30%
COc1cccc(C(=O)/C=C/Nc2ccc(S(=O)(=O)Nc3ccc(C(C)=O)cc3)cc2)c1,-3%,-6%,50µM*,-10%,-14%,-18%
COc1cccc(CN(C)CC(=O)Nc2sc3c(c2C#N)CCC3)c1OC,79µM*,-2%,-33%,-1%,-8%,40%
Cc1ccc(NC(=O)CCN2C(=O)c3cccc4cccc(c34)C2=O)cc1,?,-11%,7%[59 µM],-11%,-17%,25%
C(=N\n1cnnc1SCc1ccccc1)/c1ccco1,0%,0%,56µM*,-10%,-23%,26%
O=S(=O)(c1ccccc1)c1cnn(-c2ccccc2)c1-c1ccc(F)cc1,-5%,-1%,0%,-9%,1%,47%
CC(=O)N(C)C1=C(N2CCOCC2)C(=O)c2ccccc2C1=O,-38%,.,?,-9%,-6%,20%
CC(C)=NOc1cc(NC(=O)CCl)cc([N+](=O)[O-])c1,-11%,-11%,56µM*,?,-12%,42%
CCCN(CC(=O)Nc1ccccc1OC)C(=O)c1ccc2[nH]c3c(c2c1)CC(C)CC3 (centres undefined),?,?,-13%[12.7 µM],-1%,?,?
CCCn1c(SCC(=O)NC2CCCCC2)nnc1-c1ccncc1,6%,-11%,7%[59 µM],24µM*,-19%[11.4 µM],-5%
CC(C)C[C@@H](CNCC(=O)[C@H](CC(C)C)NC(=O)c1[nH]cnc1C(=O)N[C@@H](C)CN)NC(=O)c1nc[nH]c1C(=O)N[C@@H](CC(=O)O)C(=O)O,.,6%,.,?,50µM*,60%
CCOC(=O)c1cc(C#N)c(SC)nc1-c1ccccc1,107%,3%,17%[2.33 µM],-5%,76%,180%
SMILES,BAZ2B block,ALOX12 inh,G9a block,PLK1 PBD inh,JMJD2A Tudor,HP1b binding inh
Cc1ccccc1OCc1nc(C#N)c(NCc2ccccc2Cl)o1,.,-15%,.,.,.,.
CCN1CCN(CC(=O)c2ccc(OC)cc2)CC1,-5%,-3%,45µM*,-8%,-9%,59%
Cn1cccc1/C=C1\CCc2ccccc2C1=O,40µM*,39%,?,-12%,45µM*,?
O=C(c1cncc(Br)c1)N1CCN(S(=O)(=O)c2ccccc2)CC1,-1%,?,8%,-2%,-17%,0%
COc1ccc(N(CC(=O)Nc2ccc3c(c2)OCO3)S(=O)(=O)c2ccc(F)cc2)cc1,-34%,0%,?,-7%,-16%,-1%
CCOc1ccc(Oc2ccccc2NC(=O)CN2C(=O)NC3(CCCC3)C2=O)cc1,0%,15%,56µM*,1%,-9%,11%
O=C(C1CCN(c2ncnc3c2nc2n3CCCCC2)CC1)N1CCN(c2ccc(Cl)cc2)CC1,-1%,0%,-9%[59 µM],.,-22%,-19%
CC(=O)Oc1ccc(N(C(C)=O)S(=O)(=O)c2ccccc2)c2ccccc12,.,4%,.,-2%,.,.
Cc1cccc(NC(=O)C2CCN(S(=O)(=O)c3cccc4nsnc34)CC2)c1C,.,-14%,-14%[59 µM],.,-13%,20%
Cn1cccc1Cc1nnc(SCC(=O)NC2CCCC2)n1CCc1ccccc1,-34%,312%,79µM*,-9%,?,9%
COc1ccc(NC(=S)NC(=O)Cc2ccccc2)cc1,-3%,82%,7%[0.501 µM],-1%,-13%,53%
C#CCOCCOCCOCCNc1nc(N2CCN(C(=O)[C@H](CCCCN)n3cc([C@@H](N)C(C)CC)nn3)CC2)nc(N2CCN(C(=O)[C@H](Cc3cc4ccccc4[nH]3)n3cc([C@@H](N)C(C)CC)nn3)CC2)n1 (some centres undefined),.,.,.,-2%,50µM*,-19%
O=C(CN1C(=O)c2ccccc2S1(=O)=O)NCc1ccco1,-14%,-13%,4%,-5%,-14%,26%
Cc1ccc(CC(=O)Nc2ccc3c(c2)N(C)C(=O)c2ccccc2S3)cc1,?,-16%,4µM*,.,?,?
COc1ccc(OCCOC(=O)CNC(=O)c2cccc(C)c2)cc1,13%,-15%,50µM*,-2%,-2%,13%
Cc1ccc(S(=O)(=O)N(CC(=O)NCCSc2ccccn2)c2ccc(C)c(C)c2)cc1,-6%,?,8%,-1%,-11%,15%
CC(C)c1ccc(-n2nnnc2C2(NCc3ccccc3)CCCC2)cc1,.,-5%,.,.,.,.
Nc1nc2c(s1)C(c1cccc(F)c1)CC(=O)N2 (centres undefined),.,16µM*,.,.,.,.
O=C(Nc1ccc2[nH]c(=S)sc2c1)Nc1ccccc1F,?,14µM*,45µM*,21µM*,-21%,25%
COc1ccccc1N1CCN(C(CNC(=O)C(=O)NCCc2ccccc2)c2cccnc2)CC1 (centres undefined),40µM*,2%,5.6µM*,.,11µM*,20µM*
COc1ccc(-c2csc(NC(=O)CSc3nnc(Nc4ccccc4C)s3)n2)cc1,-15%,-9%,11µM*,-12%,-14%,19%
COc1cccc(NC(=O)C2CC(=O)N=C(N)S2)c1 (centres undefined),13%,0%,-3%[59 µM],-29%,5%[11.4 µM],-12%
Cc1cccc(C(=O)N2CC3(C)CC2CC(C)(C)C3)c1 (centres undefined),-3%,10%,?,-2%,2%,23%
